The source of these data is PubChem BioAssay (NCI).

Among the test systems are HCT-15 colon; HT29 colon; SNB-75 CNS; SNB-19 CNS; U251 CNS; PC-3 prostate; SK-MEL-5 melanoma; LOX IMVI melanoma; SK-MEL-28 melanoma; UACC-62 melanoma.
What all share (experiment): NCI-60 one-dose screen, 48 h (100 = growth as untreated, 0 = no growth, -100 = all killed)
What all share (conditions): 10 µM unless noted

The structures appear in SMILES notation. About 83,000 compounds went through this panel and 20% of them were active in at least one assay; those are over-represented in the sample as a whole.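 Plates (96-well) were seeded with cells, treated with compound at one concentration, and incubated for 48 hours before percent growth was determined.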 Values without a mark were called inactive. Active and inactive are the calls of the source. Rule for the calls: active = growth percent below 10; inactive = the rest.

For `C=C(C)[C@@H]1CC[C@]2(COC)CC[C@]3(C)[C@H](CC[C@@H]4[C@@]5(C)CCCNC(C)(C)[C@@H]5CC[C@]43C)[C@@H]12`, the growth in the experiment with HCT-15 colon was 2.81% (active); with HT29 colon it was 13.7%; in the experiment on SNB-75 CNS, 76.3%; in the experiment on SNB-19 CNS it was 66.5%; in the experiment on U251 CNS, 22.2%; in the experiment on PC-3 prostate it was 39.5%. For the same molecule, the growth in the experiment with SK-MEL-5 melanoma is 48.1%; in the experiment on LOX IMVI melanoma, -90.8% (active); with SK-MEL-28 melanoma, -61.2% (active).
`Cc1ccc2c(c1)C(=O)/C(=C/c1cccc(F)c1)S2`: the growth in the experiment with HCT-15 colon was 100%; with HT29 colon it was 104%; with SNB-75 CNS, 106%; with SNB-19 CNS it was 96.9%; in the experiment with U251 CNS, 101%; in the experiment with PC-3 prostate, 86.4%. In addition, the results for the growth in the experiment on UACC-62 melanoma, in the experiment on LOX IMVI melanoma and with SK-MEL-28 melanoma were 83.7%, 114% and 101%, respectively.
`COc1cccc(C(=O)Nc2cccc(C#Cc3cccc4[nH]nc(N)c34)c2)c1`: the growth is 28.9% in the experiment with HCT-15 colon; 37.5% in the experiment with HT29 colon; 3.74% (active) with SNB-75 CNS; 98.5% with SNB-19 CNS; 68% with U251 CNS; 32.7% with PC-3 prostate. Further, the growth was 57.6% in the experiment with UACC-62 melanoma, 37% in the experiment with LOX IMVI melanoma and 67.7% in the experiment on SK-MEL-28 melanoma.
As for `Cc1ccc2sc3c(c2c1)OC(N)=C(C#N)C3c1ccc(Cl)cc1` (configuration not stated), the growth was 30.3% with HCT-15 colon; 67.3% in the experiment with HT29 colon; 81.6% in the experiment on SNB-75 CNS; 89.9% in the experiment on SNB-19 CNS; 96.3% with U251 CNS; 71.1% in the experiment on PC-3 prostate. Also, the growth is 45.7% with UACC-62 melanoma, 86.9% with LOX IMVI melanoma and 75.2% in the experiment on SK-MEL-28 melanoma.
For `Oc1cccc2ccc(-c3nnc(SCc4ccc(O)c5ncccc45)o3)nc12`, the growth with HCT-15 colon was 8.78% (active); with HT29 colon, 56.8%; with SNB-75 CNS, 34.3%; in the experiment on SNB-19 CNS, 12.9%; in the experiment with U251 CNS it was 13.3%; in the experiment with SK-MEL-5 melanoma, -63.7% (active). Also, the growth with UACC-62 melanoma is 9.35% (active); with LOX IMVI melanoma it was 8.81% (active); in the experiment with SK-MEL-28 melanoma, 35.2%.
Turning to `COc1ccc(/C=C/C(=O)c2cc(S(N)(=O)=O)c(OC)cc2OC)cc1`, the growth in the experiment on HCT-15 colon was 42.6%; in the experiment with HT29 colon, 102%; with SNB-75 CNS it was 71.4%; with SNB-19 CNS, 81%; in the experiment with U251 CNS, 68.7%; with PC-3 prostate it was 42.9%. The growth in the experiment with UACC-62 melanoma is 76.8%; in the experiment on LOX IMVI melanoma, 52.2%; in the experiment with SK-MEL-28 melanoma, 40.9%.
For `O=C(CSc1nnc(-c2ccc3nc(-c4ccccc4)[nH]c3c2)o1)Nc1ccc(C(=O)/C=C/c2ccccc2)cc1`, the growth is 110% in the experiment with HCT-15 colon; 108% with HT29 colon; 113% in the experiment on SNB-75 CNS; 99.9% in the experiment on SNB-19 CNS; 98.2% in the experiment with U251 CNS; 106% with PC-3 prostate. Moreover, the figures for the growth in the experiment with SK-MEL-5 melanoma, in the experiment on LOX IMVI melanoma and in the experiment on SK-MEL-28 melanoma were 98.3%, 97.3% and 103%, respectively.
On to `COc1cc(-c2nc(SC(C)C)n(C(C)C)c(=O)c2C#N)ccc1OCc1ccccc1`, for which the growth with HCT-15 colon is 73.8%; in the experiment on HT29 colon, 91.2%; with SNB-75 CNS, 82.4%; with SNB-19 CNS it was 83.8%; in the experiment with U251 CNS it was 32.7%; in the experiment with LOX IMVI melanoma, 62.1%. The growth in the experiment on SK-MEL-28 melanoma is 96.8%.
Take `COc1ccc(CCN2C(=O)CSC2=S)cc1`: the growth with HCT-15 colon was 56.9%; in the experiment on HT29 colon it was 104%; with SNB-75 CNS, 94.6%; in the experiment with SNB-19 CNS it was 96.6%; in the experiment with U251 CNS, 102%; with UACC-62 melanoma it was 94.2%. Also, the growth in the experiment with LOX IMVI melanoma is 30.3%; in the experiment on SK-MEL-28 melanoma, 93.9%.
For `O=C(c1ccc(Cl)cc1)C1[C@H](c2ccc(Cl)cc2)[C@@H](c2ccccc2)NC12C(=O)Nc1ccccc12` (some centres not stated), the growth in the experiment on HCT-15 colon was 35.1%; with HT29 colon, 15.4%; in the experiment on SNB-75 CNS it was 51.1%; with SNB-19 CNS, 70.3%; with U251 CNS, 45.8%; in the experiment with SK-MEL-5 melanoma it was 75.1%. Moreover, the growth was 52.8% in the experiment on UACC-62 melanoma, 42.4% with LOX IMVI melanoma and 81.2% in the experiment with SK-MEL-28 melanoma.
As to `NC(N)=Nc1ccc(Oc2cccc(NC(N)=Nc3ccc(Cl)c(C(F)(F)F)c3)c2)cc1`, the growth was 84.3% with HCT-15 colon; 46.7% in the experiment with HT29 colon; 65% in the experiment with SNB-75 CNS; 13.9% in the experiment on SNB-19 CNS; 23% in the experiment on U251 CNS; 42% with SK-MEL-5 melanoma. The growth in the experiment with UACC-62 melanoma is 47.8%; in the experiment on LOX IMVI melanoma, -26.5% (active); in the experiment with SK-MEL-28 melanoma, 70%.
For the molecule `CS(=O)(=O)Nc1cc(-c2ccc3ncc(C#N)c(N[C@H](CO)c4ccccc4)c3c2)cnc1Cl`, the growth in the experiment with HCT-15 colon is 36.7%; in the experiment on HT29 colon, 74.3%; in the experiment on SNB-75 CNS, 36%; with SNB-19 CNS it was 41.7%; in the experiment on U251 CNS it was 36.1%; in the experiment on SK-MEL-5 melanoma it was -77.3% (active). Besides, the growth was 13.7% in the experiment with UACC-62 melanoma, 26.9% in the experiment with LOX IMVI melanoma and 35.2% in the experiment with SK-MEL-28 melanoma.
Turning to `O=C1[C@H]2Cc3c([nH]c4ccccc34)[C@@H](c3ccc(Br)cc3)N2C(=O)CN1C1CCN(CC2CCCCC2)CC1`, the growth in the experiment with HCT-15 colon was -91.2% (active); in the experiment on HT29 colon, -71.1% (active); with SNB-75 CNS, -1.64% (active); in the experiment with SNB-19 CNS, 4.34% (active); with U251 CNS, -90.8% (active); in the experiment with SK-MEL-5 melanoma, -99.8% (active). Moreover, the growth in the experiment with UACC-62 melanoma was 42.3%; in the experiment on LOX IMVI melanoma, -87.1% (active); in the experiment on SK-MEL-28 melanoma it was -95.5% (active).
Turning to `CNC(=O)c1cc(-c2ccc(NS(=O)(=O)c3ccc(C)cc3)cc2)nc2cccnc12`, the growth with HCT-15 colon was 105%; in the experiment with HT29 colon, 109%; in the experiment with SNB-75 CNS, 104%; with SNB-19 CNS, 99.8%; with U251 CNS it was 101%; in the experiment on SK-MEL-5 melanoma it was 103%. Further, the growth was 90.4% in the experiment on UACC-62 melanoma, 100% in the experiment on LOX IMVI melanoma and 119% in the experiment with SK-MEL-28 melanoma.
With `Cn1ccnc1C(=O)/C=C/c1ccc(CNC(=O)c2c(F)c(F)c(F)c(F)c2F)cc1`, the growth is 11.8% in the experiment with HCT-15 colon; 14.7% in the experiment on HT29 colon; 96.3% in the experiment on SNB-75 CNS; 42.2% in the experiment with SNB-19 CNS; 35.2% in the experiment on PC-3 prostate; 75.7% in the experiment with SK-MEL-5 melanoma. Besides, the growth with UACC-62 melanoma is 54.9%; in the experiment with LOX IMVI melanoma it was -66.4% (active); in the experiment with SK-MEL-28 melanoma, 90.8%.
